# Laboratory results as given in PubChem BioAssay AID1159580 (chemical genetic matrix, 2015).
# Values joined by “and” are separate entries in the source; they are usually repeats but may differ in a detail not shown here. Equal values may be shown once. About 2,000 (36%) of roughly 5,500 compounds were called active. Inconclusive results (about 18%) are left out. No stated cut-off is given here; in the data, active means normalized growth mostly below about 0.91 (no sharp cut-off); inconclusive means no clear call, values can overlap the other calls; inactive means mostly above about 0.92. The list shows a part of the results.
# Test: chemical genetic growth profiling, strain panel (AID 1159580);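 further: tested at 20 µM; growth read once vehicle control cultures reached saturation at 30 °C; 1 = growth at the plate median or of vehicle wells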
# Conditions: growth OD
# [1] = S. cerevisiae deletion strains, locus YHR030C, strain SLT2, stronger effect = lower value
# [2] = S. cerevisiae deletion strains, locus YHR079C, strain IRE1, stronger effect = lower value
# [3] = S. cerevisiae deletion strains, locus YJL095W, strain BCK1, stronger effect = lower value
# [4] = S. cerevisiae deletion strains, locus YJR066W, strain TOR1, stronger effect = lower value
# [5] = S. cerevisiae deletion strains, locus YLR113W, strain HOG1, stronger effect = lower value
# [6] = S. cerevisiae deletion strains, locus YNL183C, strain NPR1, stronger effect = lower value
# [7] = S. cerevisiae deletion strains, locus YOR231W, strain MKK1, stronger effect = lower value
# [8] = S. cerevisiae deletion strains, locus YPL256C, strain CLN2, stronger effect = lower value
structure (smiles),measurement,setting,value
COc1ccc(-c2oc3ccccc3c(=O)c2OC)cc1,normalized growth,[1],0.882 (inactive)
same,normalized growth,[2],0.897 (inactive)
same,normalized growth,[3],0.909 (inactive)
same,normalized growth,[4],0.829 (inactive)
same,normalized growth,[5],0.934 (inactive)
same,normalized growth,[6],0.836 (inactive)
same,normalized growth,[7],0.901 (inactive)
same,normalized growth,[8],0.894 (inactive)
COc1ccc2c(=O)c(OC)c(-c3ccccc3)oc2c1,normalized growth,"S. cerevisiae deletion strains, locus YBR021W, strain FUR4, stronger effect = lower value",0.758 (active)
same,normalized growth,"S. cerevisiae deletion strains, locus YBR229C, strain ROT2, stronger effect = lower value",0.966 (inactive)
same,normalized growth,"S. cerevisiae deletion strains, locus YCL029C, strain bik1, stronger effect = lower value",0.945 (inactive)
same,normalized growth,"S. cerevisiae deletion strains, locus YDL035C, strain GPR1, stronger effect = lower value",0.83 (active)
same,normalized growth,"S. cerevisiae deletion strains, locus YDL074C, strain BRE1, stronger effect = lower value",0.713 (active)
same,normalized growth,"S. cerevisiae deletion strains, locus YDL101C, strain DUN1, stronger effect = lower value",0.855 (active)
same,normalized growth,"S. cerevisiae deletion strains, locus YDL185W, strain tfp1, stronger effect = lower value",0.951 (inactive)
same,normalized growth,"S. cerevisiae deletion strains, locus YDL192W, strain arf1, stronger effect = lower value",0.829 (active)
same,normalized growth,"S. cerevisiae deletion strains, locus YDR101C, strain arx1, stronger effect = lower value",0.855 (active)
same,normalized growth,"S. cerevisiae deletion strains, locus YDR162C, strain NBP2, stronger effect = lower value",0.68 (active)
same,normalized growth,"S. cerevisiae deletion strains, locus YDR318W, strain mcm21, stronger effect = lower value",0.863 (active)
same,normalized growth,"S. cerevisiae deletion strains, locus YDR388W, stronger effect = lower value",0.929 (inactive)
same,normalized growth,"S. cerevisiae deletion strains, locus YDR502C, strain sam2, stronger effect = lower value",0.836 (active)
same,normalized growth,"S. cerevisiae deletion strains, locus YEL061C, strain CIN8, stronger effect = lower value",0.891 (active)
same,normalized growth,"S. cerevisiae deletion strains, locus YER110C, stronger effect = lower value",0.932 (inactive)
same,normalized growth,"S. cerevisiae deletion strains, locus YER155C, strain BEM2, stronger effect = lower value",0.893 (active)
same,normalized growth,"S. cerevisiae deletion strains, locus YER167W, strain BCK2, stronger effect = lower value",0.858 (active)
same,normalized growth,"S. cerevisiae deletion strains, locus YGL078C, strain dbp3, stronger effect = lower value",0.939 (inactive)
same,normalized growth,"S. cerevisiae deletion strains, locus YGL086W, strain mad1, stronger effect = lower value",0.867 (active)
same,normalized growth,"S. cerevisiae deletion strains, locus YGL248W, strain PDE1, stronger effect = lower value",0.831 (active)
same,normalized growth,"S. cerevisiae deletion strains, locus YGR078C, strain PAC10, stronger effect = lower value",0.743 (active)
same,normalized growth,"S. cerevisiae deletion strains, locus YGR135W, strain pre9, stronger effect = lower value",0.754 (active)
same,normalized growth,"S. cerevisiae deletion strains, locus YGR229C, strain SMI1, stronger effect = lower value",0.477 (active)
same,normalized growth,"S. cerevisiae deletion strains, locus YGR252W, strain gcn5, stronger effect = lower value",0.582 (active)
same,normalized growth,[1],0.646 (active) and 0.936 (inactive)
same,normalized growth,"S. cerevisiae deletion strains, locus YHR079C, strain IRE1 (second series), stronger effect = lower value",0.943 (inactive)
same,normalized growth,[2],0.925 (inactive)
same,normalized growth,"S. cerevisiae deletion strains, locus YHR094C, strain hxt1, stronger effect = lower value",0.977 (inactive)
same,normalized growth,"S. cerevisiae deletion strains, locus YHR129C, strain ARP1, stronger effect = lower value",0.858 (active)
same,normalized growth,"S. cerevisiae deletion strains, locus YHR200W, strain rpn10, stronger effect = lower value",0.892 (active)
same,normalized growth,"S. cerevisiae deletion strains, locus YIL066C, strain RNR3, stronger effect = lower value",0.771 (active)
same,normalized growth,"S. cerevisiae deletion strains, locus YIL073C, strain SPO22, stronger effect = lower value",0.862 (inactive)
same,normalized growth,"S. cerevisiae deletion strains, locus YIL125W, strain kgd1, stronger effect = lower value",0.975 (inactive)
same,normalized growth,"S. cerevisiae deletion strains, locus YIR030C, strain dcg1, stronger effect = lower value",0.928 (inactive)
same,normalized growth,[3],0.454 (active) and 0.941 (inactive)
same,normalized growth,"S. cerevisiae deletion strains, locus YJL134W, strain LCB3, stronger effect = lower value",0.951 (inactive)
same,normalized growth,"S. cerevisiae deletion strains, locus YJL168C, strain set2, stronger effect = lower value",0.97 (inactive)
same,normalized growth,"S. cerevisiae deletion strains, locus YJL187C, strain SWE1 (second series), stronger effect = lower value",0.859 (active)
same,normalized growth,"S. cerevisiae deletion strains, locus YJR043C, strain POL32, stronger effect = lower value",0.797 (active)
same,normalized growth,[4],0.867 (inactive)
same,normalized growth,"S. cerevisiae deletion strains, locus YJR075W, strain HOC1, stronger effect = lower value",0.89 (inactive)
same,normalized growth,"S. cerevisiae deletion strains, locus YKL009W, strain mrt4, stronger effect = lower value",0.901 (inactive)
same,normalized growth,"S. cerevisiae deletion strains, locus YKL068W, stronger effect = lower value",0.975 (inactive)
same,normalized growth,"S. cerevisiae deletion strains, locus YKL085W, strain MDH1 (second series), stronger effect = lower value",0.974 (inactive)
same,normalized growth,"S. cerevisiae deletion strains, locus YKL085W, strain MDH1, stronger effect = lower value",0.974 (inactive)
same,normalized growth,"S. cerevisiae deletion strains, locus YKL190W, strain CNB1, stronger effect = lower value",0.923 (inactive)
same,normalized growth,"S. cerevisiae deletion strains, locus YKR001C, strain vps1, stronger effect = lower value",0.848 (active)
same,normalized growth,"S. cerevisiae deletion strains, locus YLR039C, strain RIC1, stronger effect = lower value",0.906 (inactive)
same,normalized growth,"S. cerevisiae deletion strains, locus YLR058C, strain SHM2, stronger effect = lower value",0.888 (active)
same,normalized growth,"S. cerevisiae deletion strains, locus YLR102C, strain apc9, stronger effect = lower value",0.95 (inactive)
same,normalized growth,[5],0.931 (inactive)
same,normalized growth,"S. cerevisiae deletion strains, locus YLR262C, strain YPT6, stronger effect = lower value",0.901 (inactive)
same,normalized growth,"S. cerevisiae deletion strains, locus YLR268W, strain sec22, stronger effect = lower value",0.866 (active)
same,normalized growth,"S. cerevisiae deletion strains, locus YLR330W, strain CHS5, stronger effect = lower value",0.752 (active)
same,normalized growth,"S. cerevisiae deletion strains, locus YLR342W, strain FKS1 (second series), stronger effect = lower value",0.723 (active)
same,normalized growth,"S. cerevisiae deletion strains, locus YLR371W, strain rom2, stronger effect = lower value",0.794 (active)
same,normalized growth,"S. cerevisiae deletion strains, locus YLR418C, strain cdc73, stronger effect = lower value",0.532 (active)
same,normalized growth,"S. cerevisiae deletion strains, locus YML016C, strain PPZ1, stronger effect = lower value",0.947 (inactive)
same,normalized growth,"S. cerevisiae deletion strains, locus YML032C, strain rad52, stronger effect = lower value",0.723 (active)
same,normalized growth,"S. cerevisiae deletion strains, locus YML124C, strain tub3, stronger effect = lower value",0.941 (inactive)
same,normalized growth,"S. cerevisiae deletion strains, locus YMR078C, strain ctf18, stronger effect = lower value",0.893 (active)
same,normalized growth,"S. cerevisiae deletion strains, locus YMR223W, strain ubp8, stronger effect = lower value",0.845 (active)
same,normalized growth,"S. cerevisiae deletion strains, locus YMR263W, strain SAP30, stronger effect = lower value",0.845 (active)
same,normalized growth,"S. cerevisiae deletion strains, locus YMR307W, strain GAS1, stronger effect = lower value",0.658 (inactive)
same,normalized growth,"S. cerevisiae deletion strains, locus YNL067W, strain RPL9B, stronger effect = lower value",0.856 (active)
same,normalized growth,[6],0.916 (inactive)
same,normalized growth,"S. cerevisiae deletion strains, locus YNL233W, strain BNI4, stronger effect = lower value",0.717 (active)
same,normalized growth,"S. cerevisiae deletion strains, locus YNL250W, strain rad50, stronger effect = lower value",0.969 (inactive)
same,normalized growth,"S. cerevisiae deletion strains, locus YNL271C, strain bni1, stronger effect = lower value",0.921 (inactive)
same,normalized growth,"S. cerevisiae deletion strains, locus YNL298W, strain CLA4, stronger effect = lower value",0.894 (active)
same,normalized growth,"S. cerevisiae deletion strains, locus YNL307C, strain MCK1, stronger effect = lower value",0.676 (active)
same,normalized growth,"S. cerevisiae deletion strains, locus YNL322C, strain KRE1, stronger effect = lower value",0.95 (inactive)
same,normalized growth,"S. cerevisiae deletion strains, locus YNR052C, strain pop2, stronger effect = lower value",0.882 (active)
same,normalized growth,"S. cerevisiae deletion strains, locus YOL006C, strain TOP1, stronger effect = lower value",0.396 (active)
same,normalized growth,"S. cerevisiae deletion strains, locus YOL012C, strain htz1",0.856 (inactive)
same,normalized growth,"S. cerevisiae deletion strains, locus YOL147C, strain pex11, stronger effect = lower value",0.904 (active)
same,normalized growth,"S. cerevisiae deletion strains, locus YOR061W, strain CKA2, stronger effect = lower value",0.942 (inactive)
same,normalized growth,"S. cerevisiae deletion strains, locus YOR069W, strain VPS5, stronger effect = lower value",0.909 (active)
same,normalized growth,"S. cerevisiae deletion strains, locus YOR136W, strain idh2, stronger effect = lower value",0.95 (inactive)
same,normalized growth,"S. cerevisiae deletion strains, locus YOR144C, strain elg1, stronger effect = lower value",0.924 (active)
same,normalized growth,"S. cerevisiae deletion strains, locus YOR184W, strain ser1, stronger effect = lower value",0.622 (active)
same,normalized growth,[7],0.921 (inactive)
same,normalized growth,"S. cerevisiae deletion strains, locus YOR316C, strain cot1, stronger effect = lower value",0.953 (inactive)
same,normalized growth,"S. cerevisiae deletion strains, locus YPL055C, strain LGE1, stronger effect = lower value",0.752 (active)
same,normalized growth,[8],0.932 (inactive)
same,normalized growth,"S. cerevisiae deletion strains, locus YPR119W, strain clb2, stronger effect = lower value",0.936 (inactive)
same,normalized growth,"S. cerevisiae deletion strains, locus YPR141C, strain kar3, stronger effect = lower value",0.978 (inactive)
same,normalized growth,"S. cerevisiae deletion strains, locus YPR163C, strain tif3, stronger effect = lower value",0.853 (active)
same,normalized growth,"S. cerevisiae deletion strains, locus YPR167C, strain met16, stronger effect = lower value",0.901 (active)
same,normalized growth,"S. cerevisiae deletion strains, strain wtn01, stronger effect = lower value",0.887 (active)
same,normalized growth,"S. cerevisiae strains, strain wild type, stronger effect = lower value",0.884 (active)
